Here are results for 18 compounds from PubChem BioAssay (Tox21).

In assay [1] the target is Thyrotropin receptor (Homo sapiens) (UniProt P16473). The assay can be described thus: qHTS assay to identify small molecule agonists of the thyroid stimulating hormone receptor (TSHR) signaling pathway (AID 1224843; calls by dose curve; note: nearly all actives have a fitted effect of over 45% in size). In outline:
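Screening of the Tox21 10K collection used HEK293 cells engineered with TSHR at 800 cells per well. After a 30-min room-temperature compound exposure, HTRF cAMP reagents were added and fluorescence recorded 1 h later.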

Assay [2] in a line: qHTS assay to identify small molecule agonists of the hypoxia (HIF-1) signaling pathway - cell viability counter screen (AID 1224844; calls by dose curve; note: nearly all actives have a fitted effect of over 50% in size). Put shortly:
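Tox21 10K compounds were added to HRE-bla ME-180 cells (0.5% dialyzed FBS) and incubated 17 hrs at 37C; ATP-based CellTiter-Glo luminescence then reported cell viability in the same wells.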
(In general: qHTS replaces the single test concentration by a dilution series.)

Assay [3] can be described thus: qHTS assay to identify small molecule agonists of H2AX (AID 1224845; active = well fitted activation curve with a large enough effect in the signal ratio in the repeat runs, not every such curve was filed as active; the % refers to the signal ratio). In outline:
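Phospho-H2AX Ser139 measured by HTRF (ex 320 nm; em 665 and 620 nm) after 24 hr antibody incubation. Compounds, 15 concentrations, 0.76% DMSO, were applied to CHO-K1 cells for 3hr at 37C before lysis.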

Assay [4] in a line: qHTS assay to identify small molecule agonists of the hypoxia (HIF-1) signaling pathway (AID 1224846; active = well fitted activation curve with a large enough effect in the signal ratio in the repeat runs, not every such curve was filed as active; the % refers to the signal ratio). Put shortly:
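Steps: seed ME-180 HRE-bla cells (2,000/well, 0.5% dialyzed FBS); incubate 5 hrs at 37C; pin-transfer compounds or DMSO; incubate 17 hrs; add LiveBLAzer B/G substrate CCF4-AM; measure reporter activation by FRET.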

Assay [5] in a line: qHTS assay to identify small molecule agonists of H2AX - cell viability counter screen (AID 1224847; calls by dose curve;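 note: wild-type CHO-K1 cells; top concentration of the series differs between compounds; nearly all actives have a fitted effect of over 30% in size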). Put shortly: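 For this counter screen, overnight-attached CHO-K1 cells received test compounds (15 concentrations, 0.76% DMSO final); 3 hr later at 37C, CellTiter-Glo reagent was added and luminescence recorded after 30 min at room temperature.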
Assay [6] is described as follows: qHTS assay to identify small molecule antagonists of the estrogen related receptor (ERR) signaling pathway from Tox21 library (AID 1224848). Note: nearly all actives have a fitted effect of over 50% in size. Put shortly: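 Antagonist-mode screen of the Tox21 10K library in an NTP-provided ERR reporter cell line; 18 h compound exposure at 37 C, luminescence measured with ONE-Glo.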
The nature of assay [7]: qHTS assay to identify small molecule agonists of the estrogen related receptor (ERR) signaling pathway from Tox21 library (AID 1224849; calls by dose curve; note: nearly all actives have a fitted effect of over 15% in size). To be noted: ERR reporter cell line, ONE-Glo luciferase, 18 h; at 92.4 µM (top of the series) unless noted. In outline:
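Agonist signal is luciferase luminescence from an ERR reporter cell line treated 18 h at 37 C with DMSO-dissolved compounds, read 30 min after ONE-Glo addition at room temperature.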

A short description of assay [8]: qHTS RealTime-Glo MT Cell Viability Assay in HepG2 cells - 24 hour (AID 1224867). Note: nearly all actives have a fitted effect of over 50% in size. Put shortly: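 Cells + NanoLuc/prosubstrate dispensed (600 cells/well) → 5 h at 37 C/5% CO2 → compounds in DMSO transferred → 40 h incubation at 37 C, luminescence read at 0, 8, 16, 24, 32, 40 h.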
Assay [9] in a line: qHTS RealTime-Glo MT Cell Viability Assay in HEK293 cells - 32 hour (AID 1224868). Note: top concentration of the series differs between compounds; nearly all actives have a fitted effect of over 50% in size. Put shortly: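 Tox21 10K qHTS, HEK293, 600 cells/well, RealTime-Glo reagent co-dispensed with cells; 5 h preincubation, compound by pintool, 37 C, luminescence at 0–40 h.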
A short description of assay [10]: A CellTox Green Cytotoxicity Assay to monitor cytotoxicity in HEK293 cells - 0 hour (AID 1224869). Note: nearly all actives have a fitted effect of over 50% in size. Note: potency is the fitted concentration of half-maximal effect. In outline:
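Cytotoxicity was tracked continuously in HEK293 cells by a DNA-binding dye excluded from viable cells. Compounds were transferred in DMSO 5 h after seeding; fluorescence was recorded at intervals up to 40 h.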

A number with no mark means an inactive call. Inconclusive results are not listed. Active and inactive are the calls of the source. Unless noted, calls come from the whole dose curve; as a rule, active = well fitted curve in the direction sought with a large enough effect in the repeat runs; inconclusive = weak or mixed curves; inactive = no such curve, though single readings can be large; an effect the other way counts as inactive or inconclusive.
% is set by controls: 0 for no effect and ±100 for the full control effect.

Chain of Thyrotropin receptor (Homo sapiens) (P16473 whole entry, looked up): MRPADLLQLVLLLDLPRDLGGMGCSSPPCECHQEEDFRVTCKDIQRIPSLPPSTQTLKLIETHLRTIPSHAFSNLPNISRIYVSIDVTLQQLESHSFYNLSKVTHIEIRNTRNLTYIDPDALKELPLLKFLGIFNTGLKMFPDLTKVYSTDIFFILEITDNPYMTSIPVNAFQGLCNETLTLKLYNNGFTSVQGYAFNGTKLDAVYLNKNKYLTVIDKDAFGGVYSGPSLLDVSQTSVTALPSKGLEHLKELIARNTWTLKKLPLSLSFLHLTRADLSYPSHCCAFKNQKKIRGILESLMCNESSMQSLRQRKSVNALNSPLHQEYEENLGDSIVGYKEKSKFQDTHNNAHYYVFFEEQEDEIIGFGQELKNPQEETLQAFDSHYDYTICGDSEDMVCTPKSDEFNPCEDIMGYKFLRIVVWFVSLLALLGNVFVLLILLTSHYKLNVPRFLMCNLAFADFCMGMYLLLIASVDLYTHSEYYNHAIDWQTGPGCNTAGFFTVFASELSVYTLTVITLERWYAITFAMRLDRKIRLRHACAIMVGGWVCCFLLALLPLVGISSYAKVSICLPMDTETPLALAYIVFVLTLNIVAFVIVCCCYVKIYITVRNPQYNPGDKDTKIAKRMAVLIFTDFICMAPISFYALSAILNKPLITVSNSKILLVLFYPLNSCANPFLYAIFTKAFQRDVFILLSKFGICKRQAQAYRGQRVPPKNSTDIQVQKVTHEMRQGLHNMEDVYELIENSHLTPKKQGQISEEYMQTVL

As for `CC/C=C\CC/C=C/C(OCC)OCC`, the Potency entry in assay [1], in [2], in [5], in [6], in assay [8] and in [9] was “inactive” throughout. The Potency result in assay [10] was “inactive”. Also, the compound was classed as inactive in assay [3] and in assay [4]. In assay [7], the activity change, positive = activation was 2.27%.

For the compound `CC(=O)OCC(=O)[C@@]1(O)CCC2C3CCC4=CC(=O)CC[C@]4(C)C3[C@@H](O)C[C@@]21C` (stereo not given in full), the Potency result in assay [1], in [2], in assay [5], in [6], in assay [8] and in [9] was “inactive” in each case. The Potency entry in assay [10] is “inactive”. For the same compound, the outcome in [3] and in [4] was inactive. The activity change, positive = activation in [7] is -12.1% [at 42.5 µM].

With `O=C(O)Cc1ccc(CCNS(=O)(=O)c2ccc(Cl)cc2)cc1`, the Potency entry in [1], in assay [2], in assay [5], in assay [6], in [8] and in assay [9] was “inactive” in each case. Also, in assay [10], the Potency result was “inactive”. Moreover, the result in assay [3] and in assay [4] was inactive. Besides, the activity change, positive = activation in assay [7] was 0.244% [at 42.5 µM].

`C=CCCCCCCCCC=O`: the Potency entry in assay [1], in [2], in assay [5], in assay [6], in [8] and in assay [9] was “inactive” each time. Further, the Potency result in [10] is “inactive”. The result in assay [3] and in assay [4] was inactive. Besides, the activity change, positive = activation in assay [7] is -2.86%.

Consider `Cc1ccc(C#N)cc1`, for which the Potency result in assay [1], in [2], in [5], in assay [6], in assay [8] and in [9] was “inactive” each time. Further, the Potency entry in [10] was “inactive”. Further, the call in assay [3] and in assay [4] was inactive. In addition, the activity change, positive = activation in assay [7] is 1.46%.

Regarding `C/C=C(\C)C#N`, the Potency entry in assay [1], in assay [2], in assay [5], in assay [6], in assay [8] and in assay [9] was “inactive” in each case. The Potency entry in assay [10] is “inactive”. Also, the call in [3] and in assay [4] was inactive. Further, the activity change, positive = activation in assay [7] is 0.294%.

For `OC1CCCCC1c1ccccc1` (stereo not given), the Potency result in assay [1], in assay [2], in [5], in assay [6], in assay [8] and in assay [9] was “inactive” each time. Moreover, the Potency result in assay [10] was “inactive”. Moreover, the call in [3] and in assay [4] was inactive. Moreover, the activity change, positive = activation in [7] was 0.961%.

Take `Nc1ccccc1S(=O)(=O)O`: the Potency result in [1], in assay [2], in assay [5], in [6], in assay [8] and in assay [9] was “inactive” each time. Further, the Potency entry in assay [10] was “inactive”. Moreover, the compound was classed as inactive in assay [3] and in assay [4]. Besides, the activity change, positive = activation in assay [7] is 3.7%.

Take `CN1N=C(C(N)=O)CCC1=O`: the Potency result in [1], in [2], in [5], in [6], in [8] and in assay [9] was “inactive” in each case. Further, in assay [10], the Potency result is “inactive”. Moreover, the compound was classed as inactive in [3] and in assay [4]. For the same compound, in assay [7], the activity change, positive = activation is 0.737% [at 42.5 µM].

`CN(C)CCCSc1ccccc1NC(=O)/C=C/c1ccccc1`: the Potency result in [1], in [2], in assay [5], in assay [6], in assay [8] and in assay [9] was “inactive” each time. Also, the call in assay [3] and in [4] was inactive. Further, in [7], the activity change, positive = activation was 9.36% [at 42.5 µM]. The Potency in assay [10] was 16.9 µM (active).

For the compound `C1OCOCO1`, the Potency entry in assay [1], in assay [2], in assay [5], in assay [6], in [8] and in [9] was “inactive” throughout. For the same compound, in assay [10], the Potency result is “inactive”. The call in assay [3] and in [4] was inactive. In addition, in [7], the activity change, positive = activation was 6.76%.

On to `CCCCCCCCCCCCCCCCC`, for which the Potency result in [1], in assay [2], in [5], in assay [6], in assay [8] and in [9] was “inactive” each time. The Potency entry in assay [10] was “inactive”. The outcome in assay [3] and in assay [4] was inactive. For the same compound, the activity change, positive = activation in [7] is -0.135%.

Take `C[C@@H]1CCN(C(=O)[C@H](CCCN=C(N)N)NS(=O)(=O)c2cccc3c2NC[C@H](C)C3)[C@@H](C(=O)O)C1`: the Potency entry in assay [1], in assay [2], in [5], in assay [6], in assay [8] and in assay [9] was “inactive” each time. In assay [10], the Potency entry is “inactive”. Moreover, the result in assay [3] and in assay [4] was inactive. Also, the activity change, positive = activation in [7] was 6.26% [at 42.5 µM].

For `NC(=O)Nc1ccccc1`, the Potency entry in assay [1], in assay [2], in [5], in assay [6], in assay [8] and in assay [9] was “inactive” each time. In addition, the Potency entry in assay [10] was “inactive”. Moreover, the compound was called inactive in assay [3] and in assay [4]. For the same compound, in [7], the activity change, positive = activation was 8.88%.

`NC(=O)COCCN1CCN(C(c2ccccc2)c2ccc(Cl)cc2)CC1` (stereo not given): the Potency result in assay [1], in [2], in [5], in assay [6], in [8] and in assay [9] was “inactive” in each case. Besides, the Potency entry in assay [10] is “inactive”. Moreover, the call in [3] and in [4] was inactive. For the same compound, in assay [7], the activity change, positive = activation is 5.27% [at 42.5 µM].

For `CC(=O)CC(C)C`, the Potency result in assay [1], in assay [2], in assay [5], in [6], in assay [8] and in assay [9] was “inactive” throughout. Also, the Potency result in [10] is “inactive”. Further, the call in assay [3] and in assay [4] was inactive. Besides, in [7], the activity change, positive = activation was 1.24%.

Take `CCOC(C)(C)C`: the Potency entry in assay [1], in assay [2], in [5], in [6], in [8] and in assay [9] was “inactive” each time. The Potency entry in [10] is “inactive”. Besides, the outcome in assay [3] and in assay [4] was inactive. The activity change, positive = activation in [7] is 3.27%.

With `CCCc1cc(C(N)=S)ccn1`, the Potency entry in assay [1], in [2], in assay [5], in [6], in [8] and in assay [9] was “inactive” in each case. Moreover, in assay [10], the Potency result was “inactive”. Moreover, the call in [3] and in assay [4] was inactive. Moreover, in assay [7], the activity change, positive = activation is -6.09% [at 42.5 µM].
